# Data from PubChem BioAssay AID1732 (National Center for Advancing Translational Sciences (NCATS), 2009).
# The list shows a part of the results. Inconclusive results are not listed. Activity calls are given as the source filed them. Calls follow the shape of the dose curve; as a rule, active = well fitted inhibition curve with a large enough effect; inconclusive = small, poorly fitted or top-dose-only effect, or effect the other way, or another doubt; inactive = no such curve, though single readings can be large or run the other way.
# Target: Dual specificity mitogen-activated protein kinase kinase 1 (Homo sapiens) (UniProt Q02750)
# Sequence (Q02750 whole entry, looked up): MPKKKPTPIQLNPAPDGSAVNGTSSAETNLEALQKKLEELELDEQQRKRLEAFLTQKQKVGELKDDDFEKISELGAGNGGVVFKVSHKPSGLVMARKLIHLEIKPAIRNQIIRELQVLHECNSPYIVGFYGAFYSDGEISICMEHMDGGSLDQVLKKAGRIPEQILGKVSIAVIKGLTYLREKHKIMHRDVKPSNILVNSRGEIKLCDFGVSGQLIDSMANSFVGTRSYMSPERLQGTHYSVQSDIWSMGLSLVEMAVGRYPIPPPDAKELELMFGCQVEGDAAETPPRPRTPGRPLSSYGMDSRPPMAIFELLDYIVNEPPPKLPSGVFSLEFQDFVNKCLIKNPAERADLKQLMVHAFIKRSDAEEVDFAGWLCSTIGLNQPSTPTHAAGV
# Test: Assay for Inhibitors of the ERK Signaling Pathway using a Homogeneous Screening Assay: MEK Inhibition
# Settings: series mostly up to 76.9 µM; activity change, negative = inhibition: at the top concentration
# Source text: qHTS Assay for Inhibitors of the ERK Signaling Pathway using a Homogeneous Screening Assay
# NIH Chemical Genomics Center [NCGC]
# NIH Molecular Libraries Screening Centers Network [MLSCN]
# Assay Submitter (PI): Dr. Wei Zheng, NCGC/NIH
# The Ras/extracellular-signal-regulated kinase (ERK) mitogen activated protein (MAP) kinase signaling pathway (ERK1/2 cascade) plays is a key role in transmitting signals from the cell surface to the nucleus (Nishida and Gotoh 1993; Chang and Karin, 2001). The cascade is initiated by the small G-protein Ras, which recruits Raf […], where activation occurs. Alternatively, this pathway can be activated by elevating intracellular cAMP.
# Activation of the ERK pathway is essential in increased cell division and cell survival. Sustained and constitutive activation of the ERK pathway, however, has been linked to uncontrolled cell proliferation, increased cell survival, and tumor progression. Thus, the ERK has been as an attractive target for cancer chemotherapy in the past few years (Sebolt-Leopold and Herrera, 2004). Given its physiological and pathological importance, assessment of ERK phosphorylation has been broadly performed in both basic research and drug discovery. Most assays for the measurement of ERK phosphorylation use the antibody-based detection methods, such as western blot and ELISA. These assays require multiple reagent additions with cell wash steps and are not suitable for high-throughput screening.
# The current cell-based ERK phosphorylation assay was performed using AlphaScreen platform. AlphaScreen is a two bead-based proximity-dependent chemical energy transfer luminescent assay platform. The assay reagents (ERK SureFire(TM) kit) were supplied from TGR BioSciences (Australia). […]
# The HTRF kinase assay (components supplied as kit by Cisbio) was chosen for the EGFR and EGFR mutant enzyme assays that applied the time resolved fluorescence resonance energy transfer (TR-FRET) principle. […]
row,SMILES,"activity change, negative = inhibition"
1,O=[N+]([O-])c1ccccc1N/N=C1\CCc2ccccc21,-2.01% (inactive)
2,CN(C)c1cc2c(Nc3ccc4c(cnn4Cc4ccccc4)c3)ncnc2cn1,-11.3% (inactive)
3,CCCNc1ncnc2sc(C)c(C)c12,-6.81% (inactive)
